Values joined by “and” are separate entries in the source; they are usually repeats but may differ in a detail not shown here. Equal values may be shown once. About 79,000 compounds went through this panel and 15% of them were active in at least one assay; those are over-represented in the sample as a whole. More than one record can exist for a structure, and the calls need not agree. Active and inactive are the calls of the source. Rule as the data show it: active = growth inhibition above about 70%; inactive = the rest.

The text below walks through data of PubChem BioAssay (NCI).

Test [1] can be described thus: NCI Yeast Anticancer Drug Screen. Data for the rad50 strain (AID 155).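 Also: 0% = growth of vehicle-only cultures of the same strain.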 The conditions noted are these: S. cerevisiae rad50 strain growth inhibition; at 50.0 µM; stronger effect = higher value. The method, boiled down:
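Genetically altered yeast (DNA repair pathway); compound treatment; growth inhibition vs vehicle ctrl.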

The nature of test [2]: NCI Yeast Anticancer Drug Screen. Data for the mec2-1 strain (AID 157). The conditions noted are these: S. cerevisiae mec2-1 strain, at 50.0 µM, stronger effect = higher value. In a few lines:
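Compounds were applied to mec2-1 yeast cells. Their growth was then compared with that of vehicle-treated cultures to give growth inhibition.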

Test [3] can be described thus: NCI Yeast Anticancer Drug Screen. Data for the sgs1 mgt1 strain (AID 161).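 Also: 0% = growth of cultures given vehicle only.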 The following applies: S. cerevisiae sgs1 mgt1 strain, at 50.0 µM, stronger effect = higher value. The method, boiled down:
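Compounds are added to genetically altered yeast, and growth is compared with cultures given vehicle alone to give percent inhibition.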

Test [4] in a line: NCI Yeast Anticancer Drug Screen. Data for the cln2 rad14 strain (AID 165).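 Also: 0% = growth equal to vehicle treated cultures.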 The conditions noted are these: S. cerevisiae cln2 rad14 strain, at 50.0 µM, stronger effect = higher value. In a few lines: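 Strain: cln2 rad14 yeast, altered in cell cycle control and DNA damage repair. Read-out: growth inhibition vs vehicle.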
The nature of test [5]: NCI Yeast Anticancer Drug Screen. Data for the bub3 strain (AID 167). The following applies: S. cerevisiae bub3 mutant strain, at 50.0 µM, stronger effect = higher value. The method, boiled down:
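Yeast carrying a defined mutation is treated with each compound, and growth is compared with that of vehicle-exposed cells to give inhibition.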

Test [6] in a line: NCI Yeast Anticancer Drug Screen. Data for the mlh1 rad18 strain (AID 175). The conditions noted are these: S. cerevisiae mlh1 rad18 strain growth inhibition; at 50.0 µM; stronger effect = higher value. In a few lines:
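A repair-deficient yeast strain is exposed to test compound, and growth is scored relative to vehicle-treated controls.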

In the case of `CC(C)CCC(=O)c1ccoc1`, the growth inhibition in test [1] was -2.45% (inactive); in test [2], -9.95% (inactive); in test [3] it was -1.55% (inactive); in test [4], 3.65% (inactive); in test [5], 5.45% (inactive); in test [6], -28.6% (inactive).
Consider `Cc1cnc2ncn(Cc3c[nH]c(=O)[nH]c3=O)c(=O)c2c1`, for which the growth inhibition was -0.45% (inactive) in test [1]; 5.55% (inactive) in test [2]; -8% (inactive) in test [3]; 14.2% (inactive) in test [4]; -18.4% (inactive) in test [5]; -11.5% (inactive) in test [6].
For `c1ccc([As]2[As](c3ccccc3)[As](c3ccccc3)[As]2c2ccccc2)cc1` (stereo not given), the growth inhibition in test [1] was 99.5% (active); in test [2], 99.8% (active); in test [3], 99.8% (active); in test [4], 98.1% (active); in test [5] it was 99.2% (active); in test [6] it was 99.5% (active).
Turning to `O=C1NC(=O)C(CC(Br)CBr)(c2ccccc2)C(=O)N1` (stereo not given), the growth inhibition is 16.6% (inactive) in test [1]; -1.45% (inactive) in test [2]; 20.8% (inactive) in test [3]; 11.4% (inactive) in test [4]; -0.75% (inactive) in test [5]; 11.2% (inactive) in test [6].
For the compound `c1ccc2c(c1)-c1ccccc1C1NC21` (stereo not given), the growth inhibition in test [1] is 21.3% (inactive) and 69% (inactive); in test [2], 2.3% (inactive) and 47.4% (inactive); in test [3], 21.9% (inactive) and 48.2% (inactive); in test [4] it was 10.7% (inactive) and 56.1% (inactive); in test [5], 20.5% (inactive) and 98.5% (active); in test [6] it was -50.5% (inactive) and 51.2% (inactive).
As for `Cc1ccc(CCl)c(O)c1`, the growth inhibition was -25.7% (inactive) in test [1]; -14.6% (inactive) in test [2]; -6% (inactive) in test [3]; -12.5% (inactive) in test [4]; 7.1% (inactive) in test [5]; -0.8% (inactive) in test [6].
`CCN1CN(c2ccccc2)C2(CCN(CC(CC3OCCO3)c3ccc(F)cc3)CC2)C1=O` (stereo not given): the growth inhibition was 28.5% (inactive) in test [1]; 32.2% (inactive) in test [2]; 51.9% (inactive) in test [3]; 13.6% (inactive) in test [4]; 47% (inactive) in test [5]; 44.6% (inactive) in test [6].
As for `[Mg]=[Se]`, the growth inhibition was 16.6% (inactive) in test [1]; 3.15% (inactive) in test [2]; 14.4% (inactive) in test [3]; -6.5% (inactive) in test [4]; 6% (inactive) in test [5]; 38.8% (inactive) in test [6].
For the compound `C[C@@]1(CCCCCCCCCCc2ccccc2)C[C@@]2(C)OC(=O)C[C@H]2OO1`, the growth inhibition in test [1] was -15.1% (inactive); in test [2], -6.05% (inactive); in test [3], -20.2% (inactive); in test [4], -39% (inactive); in test [5], -80.7% (inactive); in test [6], -25.6% (inactive).
Regarding `NS(=O)(=O)c1ccc([As](=O)(O)O)cc1`, the growth inhibition in test [1] was -1.1% (inactive); in test [2], -3.85% (inactive); in test [3] it was 5% (inactive); in test [4] it was -45.5% (inactive); in test [5] it was 12.2% (inactive); in test [6], -15.7% (inactive).
Take `CC(C)(C)[Si](C)(C)OC(=O)CCCc1ccc(N(CCCl)CCCl)cc1`: the growth inhibition in test [1] is 12.1% (inactive); in test [2], -9.9% (inactive); in test [3], -10.2% (inactive); in test [4], 9.4% (inactive); in test [5] it was -21.7% (inactive); in test [6], -47.1% (inactive).
With `O=[As](O)(O)Cc1cccc(F)c1`, the growth inhibition was -3.8% (inactive) in test [1]; -7.8% (inactive) in test [2]; -6.65% (inactive) in test [3]; -46.5% (inactive) in test [4]; 2.1% (inactive) in test [5]; -8.35% (inactive) in test [6].
Turning to `NC(N)=NOCC[C@@H](N)C(=O)O`, the growth inhibition in test [1] is -0.5% (inactive); in test [2] it was -3.7% (inactive); in test [3] it was 8.85% (inactive); in test [4], 20.2% (inactive); in test [5] it was 1.4% (inactive); in test [6], 11.7% (inactive).
For `CC(C)OP(=O)(OC(C)C)C(=O)Nc1cc(Cl)ccc1Cl`, the growth inhibition in test [1] is -23.5% (inactive); in test [2], 14.6% (inactive); in test [3] it was -6.35% (inactive); in test [4], -31% (inactive); in test [5], 15% (inactive); in test [6] it was -0.15% (inactive).
In the case of `CCc1ccc(CCN2CCCCC2)nc1`, the growth inhibition in test [1] is -24.6% (inactive); in test [2], -21.4% (inactive); in test [3], -21.4% (inactive); in test [4] it was 6.75% (inactive); in test [5] it was -15.5% (inactive); in test [6] it was -1.6% (inactive).
Take `CC(=O)c1ccccc1O`: the growth inhibition was 10.8% (inactive) and 2.05% (inactive) in test [1]; 11.4% (inactive) and -10.9% (inactive) in test [2]; -53.4% (inactive) and -0.4% (inactive) in test [3]; -13.4% (inactive) and 2.05% (inactive) in test [4]; -16.9% (inactive) and 3.7% (inactive) in test [5]; -29.4% (inactive) and -4.5% (inactive) in test [6].
As to `CCCC(Br)C(=O)OCC` (stereo not given), the growth inhibition is 13.6% (inactive) in test [1]; 4.35% (inactive) in test [2]; -8.1% (inactive) in test [3]; 0.15% (inactive) in test [4]; 0.25% (inactive) in test [5]; 9.1% (inactive) in test [6].
Turning to `C=C(C(=O)OC1CC2CCC(C1)[N+]2(C)[O-])c1ccccc1` (stereo not given), the growth inhibition in test [1] was 7.4% (inactive); in test [2], -6% (inactive); in test [3] it was -19.4% (inactive); in test [4], -2.95% (inactive); in test [5] it was 3.1% (inactive); in test [6], -23.3% (inactive).
On to `CCCN=Cc1ccccc1O.CCCN=Cc1ccccc1O.[Ni]`, for which the growth inhibition is 37.5% (inactive) in test [1]; 9.4% (inactive) in test [2]; 18.6% (inactive) in test [3]; -35.9% (inactive) in test [4]; 4.85% (inactive) in test [5]; 29.8% (inactive) in test [6].
As for `c1ccc([C@H]2N[C@@H]2c2ccccn2)cc1`, the growth inhibition in test [1] was 22.6% (inactive); in test [2], 32.5% (inactive); in test [3], 32.5% (inactive); in test [4] it was -4.35% (inactive); in test [5], 19.5% (inactive); in test [6] it was 13.2% (inactive).
